Gli-Sufu antag – Gli-Sufu pathway antagonists, primary screen, luciferase luminescence, Sufu-KO-LIGHT cells, uHTS; inhibition, % at 5 µM; Sufu-KO-LIGHT fibroblasts, Gli luciferase reporter luminescence; 0.74% of 340,000 active;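 active = inhibition above about 55%, limit read from the data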;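 also: 0% = DMSO-treated cells and 100% = wells with medium but no cells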
Mdm2-MdmX inh – inhibitors of human Mdm2-MdmX association, primary screen, cell-based, luminescence, split luciferase, SaOS-2, uHTS; SaOS-2 split-luciferase Mdm2/MdmX complementation; Protein Mdm4 (Homo sapiens) + E3 ubiquitin-protein ligase Mdm2 (Homo sapiens), …; 3% of 330,000 active; inhibition, % at 8 µM; AID 485346, 2010;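 active = inhibition of at least 50% at 8 µM in the primary screen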
697 NFkB inh – inhibitors of PMA/ionomycin-induced NF-kB reporter, 697 cells, primary screen, B-cell NF-kB inhibitor project, cell-based, luminescence, uHTS. 697 B-cell NF-kB luciferase reporter, 16 h. inhibition, % at 4 µM. 0.33% of 330,000 active. AID 435022, 2010; in the data active = inhibition above about 35%
Jurkat NFkB inh – inhibitors of induced NF-kB luciferase reporter, primary screen, TCR NF-kB activation inhibitor project, cell-based, luminescence, uHTS | Jurkat, PMA/ionomycin-induced NF-kB luciferase reporter | inhibition, % at 4 µM | 0.53% of 330,000 active; in the data active = inhibition above about 50%
Beta apoptosis – inhibitors of cytokine-induced beta cell apoptosis, primary screen, luminescence; INS-1E cytokine-induced death, ATP luminescence, 48 h; percent of positive-control rescue, neutral wells zero; protection from apoptosis, % (no concentration beside the values); 0.8% of 300,000 active;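 active = Every replicate reaches about 75%, or at least half do and their mean reaches it too, limit read from the data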;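 also: 0% = cytokine-treated negative control wells and 100% = positive control rescue; higher means more ATP so stronger rescue from cytokine killing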
Mdm2-MdmX conf – Mdm2-MdmX complex disruptors, retested hits, confirmation, luminescence, single concentration | AID 489028, 2010 | Mdm2-MdmX binding, luminescent assay | shares compounds with Mdm2-MdmX inh | 55% of 10,000 active | inhibition, % at 8 µM; in the data active = inhibition above about 40%
FLuc counter – full-length luciferase signal inhibition, confirmation, counter-screen for Mdm2/MdmX interaction inhibitor project, cell-based, single concentration, SaOS-2. shares compounds with Mdm2-MdmX inh. SaOS-2 full-length luciferase counterscreen, luminescence. inhibition, % at 8 µM. 77% of 6,200 active;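 active = mean inhibition at 8 µM reaching about 37%, which flags the compound as non-specific, limit read from the data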;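 also: p53-null SaOS-2 cells with luciferase driven by a doxycycline-inducible promoter; compound on cells about two nights before reading with doxycycline added after day one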
* = called active by the depositor. Only some compounds are listed: those with a hit (about 4% of all), similar ones and a draw of the others.

Results for COc1ccc(Nc2nnc(SCC(=O)NC(=O)Nc3ccc4c(c3)OCCO4)s2)cc1 ?
Gli-Sufu antag: -13; Mdm2-MdmX inh: 62*; 697 NFkB inh: 2; Jurkat NFkB inh: -20; Beta apoptosis: -2; Mdm2-MdmX conf: -4

How did CCOC(=O)Cc1csc(NC(=O)/C=C\c2ccccc2Cl)n1 do in these assays?
Gli-Sufu antag: -22; Mdm2-MdmX inh: -12; 697 NFkB inh: 8; Jurkat NFkB inh: -16; Beta apoptosis: -2

How did COc1ccccc1CCNC(=O)CSc1nc(-c2ccco2)cc(C(F)(F)F)n1 do in these assays?
Gli-Sufu antag: -22; Mdm2-MdmX inh: 76*; 697 NFkB inh: -12; Jurkat NFkB inh: -4; Mdm2-MdmX conf: 43*; FLuc counter: 83*

How did CN(C)c1ccc(/C=C2/SC(=O)N(CCN=C3NS(=O)(=O)c4ccccc43)C2=O)cc1 do in these assays?
Gli-Sufu antag: -26; Mdm2-MdmX inh: 60*; 697 NFkB inh: -68; Jurkat NFkB inh: -11; Beta apoptosis: 4; Mdm2-MdmX conf: 21

Results for COC(=O)[C@H](CC(C)C)NC(=O)Cn1cnc2c(OCc3ccccc3)ncnc21 ?
Gli-Sufu antag: -9; Mdm2-MdmX inh: 14; 697 NFkB inh: 1; Jurkat NFkB inh: -6

Results for NC(=S)N1OC[C@@H]2COc3ccc4ccccc4c3[C@@H]21 ?
Gli-Sufu antag: -29; Mdm2-MdmX inh: 69*; 697 NFkB inh: -11; Jurkat NFkB inh: -12; Beta apoptosis: -6; Mdm2-MdmX conf: 53*; FLuc counter: 46*

How did CCc1ccc(-c2cn(-c3nc(C)cc(C)n3)c(=N)o2)cc1 do in these assays?
Gli-Sufu antag: 0; Mdm2-MdmX inh: 53*; 697 NFkB inh: -6; Jurkat NFkB inh: 9; Beta apoptosis: 13; Mdm2-MdmX conf: 52*; FLuc counter: 68*

How did Cn1c(N)c(C(=O)CSc2nc3ccccc3c(=O)n2Cc2ccccc2)c(=O)n(C)c1=O do in these assays?
Gli-Sufu antag: -8; Mdm2-MdmX inh: 89*; 697 NFkB inh: 2; Jurkat NFkB inh: -27; Beta apoptosis: 5; Mdm2-MdmX conf: 44*; FLuc counter: 90*

How did Cc1cccc(CSc2nc3c(cc2C#N)CCC3)c1 do in these assays?
Gli-Sufu antag: -17; Mdm2-MdmX inh: 3; 697 NFkB inh: -26; Jurkat NFkB inh: -11; Beta apoptosis: -1

What do the screens show for `COc1ccc2cc3cc(C(=O)Nc4ccc5c(c4)OCCO5)oc3nc2c1`?
Gli-Sufu antag: 3; Mdm2-MdmX inh: 36; 697 NFkB inh: -1; Jurkat NFkB inh: 3; Beta apoptosis: 17

What do the screens show for `Cc1ccc(C(=O)Nc2ccc(Cl)cc2C(F)(F)F)c(Cl)c1`?
Gli-Sufu antag: -31; Mdm2-MdmX inh: -27; 697 NFkB inh: -22; Jurkat NFkB inh: -20; Beta apoptosis: 4

What do the screens show for `Cc1ccc(CNC(=O)Cn2c(=O)n(-c3ccccc3)c(=O)c3sccc32)cc1`?
Gli-Sufu antag: -9; Mdm2-MdmX inh: -4; 697 NFkB inh: 5; Jurkat NFkB inh: 0; Beta apoptosis: 0

Results for COc1cccc(C(=O)NCC(=O)NCc2cc(=O)n(C)c(=O)n2C)c1OC ?
Gli-Sufu antag: -17; Mdm2-MdmX inh: 7; 697 NFkB inh: 7; Jurkat NFkB inh: 13; Beta apoptosis: 2

Results for CCCOC(=O)c1ccc(Oc2c(-c3ccc(OCC)cc3O)n[nH]c2C)cc1 ?
Gli-Sufu antag: -2; Mdm2-MdmX inh: 71*; 697 NFkB inh: -25; Jurkat NFkB inh: 5; Beta apoptosis: 37; Mdm2-MdmX conf: 11

Results for Cc1nn(CC(=O)NCCCN2CCCCC2)c(=O)c2cc(-c3ccccc3)nn12 ?
Gli-Sufu antag: -1; Mdm2-MdmX inh: 17; 697 NFkB inh: -47; Jurkat NFkB inh: -22; Beta apoptosis: 0
